Compound activity deposited in PubChem BioAssay by National Center for Advancing Translational Sciences (NCATS).
ClpP mod: qHTS Assay for Activators of ClpP; Potency, µM (highest dose often 57.5 µM), for inactives: top-dose activity change, negative = active; purified B. subtilis ClpP, FRET peptide cleavage, 20 min; actives 1.9% (n = 340,000); active means well fitted falling curve with a large enough effect; inconclusive means small, poorly fitted or top-dose-only effect; inactive means no such curve, though single readings can be large or run the other way; further: potency means the concentration at half of the fitted maximal effect; the source files actives as falling curves though it sought activators and does not explain the sign; nearly all actives have a fitted effect of over 65% in size
Target sequence (P80244 whole entry, looked up): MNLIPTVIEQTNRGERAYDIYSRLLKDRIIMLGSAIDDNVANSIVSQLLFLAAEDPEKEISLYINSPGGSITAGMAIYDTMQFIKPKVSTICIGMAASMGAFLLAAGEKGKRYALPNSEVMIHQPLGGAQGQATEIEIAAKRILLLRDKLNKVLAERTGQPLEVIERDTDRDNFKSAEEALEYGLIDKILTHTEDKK
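Purified B. subtilis ClpP, 10 microg/mL final in Tris/HCl pH8 with KCl, BSA, glycerol and Tween-20, cleaved an Abz/nitrotyrosine-quenched decapeptide. Fluorescence (ex 320, em 430) was read at 0 and 20 min at room temperature. Delta was normalized to 5.8 microM ADEP and DMSO/no-enzyme controls.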
TRPV1 PAM: potentiators of human vanilloid receptor 1 (TRPV1); Q8NER1; TRPV1-expressing cells, Fluo-8 calcium influx, capsaicin EC20 potentiation; potentiation, % at 8.33 µM; actives 0.02% (n = 320,000); in the data active means potentiation above about 80%; inconclusive means between about 30% and that limit; further: 0% is about no effect
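TRPV1-expressing cells were cultured overnight at 35.5C and loaded with Fluo-8 calcium dye for 40 to 90 min at room temperature. After a 10 s baseline, compound was added and calcium influx was read kinetically for 3 min (ex 480/em 520 nm).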
TRPV1 agonist: agonists of human vanilloid receptor 1 (TRPV1); TRPV1-expressing cells, Fluo-8 calcium influx, agonist mode; Q8NER1; actives 0.19% (n = 320,000); activation, % at 8.33 µM; in the data active means activation above about 80%; inconclusive means between about 30% and that limit; further: 0% is about no effect
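Cells expressing TRPV1 were dye-loaded with Fluo-8 and read kinetically: 10 s baseline, 3 min after compound (agonist portion), then 2 min after EC20 capsaicin (allosteric enhancer portion). Calcium-bound dye fluorescence at 480/520 nm.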
KCNH2 WT inh: KCNH2 (human, wildtype) channel inhibition; Q12809; actives 0.37% (n = 340,000); AID 720551; U2OS, BacMam KCNH2, thallium flux FluxOr; stronger effect = lower value; activity change, % at 1.84 µM;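 active means maximum activity change below -70%; inconclusive means maximum activity change between -70% and -50%; inactive means maximum activity change above -50%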; further: on the % scale 0 is the no-effect control and ±100 the full control effect
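U2OS cells were transduced with wild-type KCNH2 virus (2.03 x 10^8 / mL) for 4 h at room temperature, then cultured overnight at 37 C. Thallium flux was read with FluxOr dye. Rate constants were normalized to DMSO controls.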
p53 reactivator: re-activators of mutant p53. Potency, µM (top dose mostly 92.2 µM), inactives show at the highest dose activity change, positive = activation, hits mostly activators. AID 504706. actives 0.063% (n = 320,000). H1299 p53-A138V BP100-luciferase reporter, luminescence, 24 h; active means well fitted activation curve with a large enough effect; inconclusive means small, poorly fitted or top-dose-only effect; inactive means no such curve, though single readings can be large or run the other way; further: potency means the concentration at half of the fitted maximal effect; % of control where 0% means no effect; nearly all actives have a fitted effect of over 45% in size
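H1299 (p53-null), stable ts p53-A138V + BP100-Luc; 1000 cells/well, Opti-MEM/10% FBS; cpd 4 pt, 1:5; 24 h, 37 deg C, 5% CO2; detection reagent 10 min RT; luminescence.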
KCNH2 3.1 block: inhibitors of human KCNH2 3.1 potassium channel isoform; activity change, % (tested at about 1.8 µM); U2OS KCNH2 3.1, thallium flux FluxOr; stronger effect = lower value; AID 720553; actives 0.95% (n = 340,000);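 active means maximum activity change below -70%; inconclusive means maximum activity change from -70% to -50%; inactive means maximum activity change above -50%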;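 further: thallium influx rate constant from kinetic fluorescence after stimulation buffer; on the % scale 0 is the no-effect control and ±100 the full control effect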
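Kinetic fluorescence (2 min after stimulation buffer) measures Tl+ influx through KCNH2 3.1 expressed by viral transduction in U2OS cells; the rate constant is normalized against DMSO controls serving as positive and negative references.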
* = called active by the depositor; ? = inconclusive; / = no result shown. In the library only some 2.6% were active in any assay of this set; here they are far more common.

SMILES	ClpP mod	TRPV1 PAM	TRPV1 agonist	KCNH2 WT inh	p53 reactivator	KCNH2 3.1 block
Nc1ccccc1OCCOCCOc1ccccc1N	22µM*	-7	3	-8	11%	0
CCCC(=O)N1CCC1(C)C(=O)Nc1ccc(OC)c(OC)c1 (stereo not drawn)	1%	/	/	/	/	/
CCc1ccc2oc(C(=O)Nc3sc4c(c3C(=O)NC)CCCC4)cc(=O)c2c1	2%	/	/	/	/	/
N#C/C(=C\c1ccc(Cl)cc1Cl)c1nc(-c2cccc(Cl)c2)cs1	-1%	/	/	/	/	/
Cc1nn2c(=O)cc(COC(=O)c3ccc(NC(=O)CCc4ccccc4)cc3)nc2s1	-24%	/	/	/	/	/
COc1cccc2c1cc1c(=O)n(CC(=O)N3CCN(c4cccc(C(F)(F)F)c4)CC3)nc(C)n12	16µM*	/	/	/	/	/
COc1cc(-c2nnc(SCC3(c4ccc(Br)cc4)OCCO3)o2)cc(OC)c1OC	28µM*	20	6	-4	-2%	-30
C=CCNC(=O)/C(=C\c1ccc(OC)cc1)NC(=O)c1ccc([N+](=O)[O-])cc1	/	5	2	9	1%	-37
CCOC(=O)C1(CCCc2ccccc2)CCN(C2CCSCC2)CC1	-3%	-4	11	-126*	5%	-107*
COCCNc1nc(CSc2ccccc2)nc2sc(C)c(C)c12	28µM*	-9	?	-9	-31%	9
c1ccc2nc3ccccc3nc2c1	-5%	-5	0	-1	0%	1
COC(=O)c1cnn(-c2ccc(C(=O)Nc3cccc(C(C)=O)c3)cc2)c1N	3%	-28	26	/	/	/
Cc1ccc2[nH]c(=O)c(C(c3nnnn3CC3CCCO3)N3CCOCC3)cc2c1 (stereo not drawn)	22µM*	13	-1	-5	-4%	5
CC(=O)NC(=S)Nc1ccc(N2CCOCC2)c(S(=O)(=O)Nc2cc(Cl)ccc2Cl)c1	/	3	2	?	-4%	-82*
COc1ccc(C(=O)C2CCCN(Cc3cccn3-c3ccc(Cl)cn3)C2)c(OC)c1 (stereo not drawn)	/	-7	0	-30	0%	-73*
CCOc1ccc(N(Cc2cc3ccc(C)cc3[nH]c2=O)S(=O)(=O)c2ccccc2)cc1	32µM*	12	1	/	-1%	-6
C=CCn1c(=O)c(C(C)=O)cn(N(C)c2ncc(C(F)(F)F)cc2Cl)c1=O	/	-4	7	-2	-4%	-114*
CCOC(=O)c1c(NC(=O)c2ccoc2C)sc2c1CCC2	35µM*	-19	1	7	-1%	3
COc1cc(OC)cc(C(=O)NCC(=O)OCC(=O)c2cc(C)n(Cc3ccco3)c2C)c1	10µM*	-1	2	18	0%	2
COC(=O)c1ccc(NC(=O)CCc2c(C)nc3ncnn3c2C)cc1	-2%	27	-3	4	6%	3
CNC(=O)c1cc2cc(OC)ccc2oc1=O	28µM*	4	-3	-5	1%	4
CC(=O)c1ccc(NC(=O)C(C)N2CCN(C/C=C/c3ccccc3)CC2)cc1 (stereo not drawn)	/	-14	1	23	2%	?
CCN1CCN(C(=O)c2c(C)nn(-c3ccc(F)cc3)c2-n2cccc2)CC1	-2%	/	/	/	/	/
O=C(Cn1c(=O)oc2cc(S(=O)(=O)N3CCCCC3)ccc21)NCc1ccc(Cl)cc1	-1%	/	/	/	/	/
CCCC(=O)Nc1cccc(NC(=O)c2cccc([N+](=O)[O-])c2C)c1	11µM*	3	0	-2	-7%	-14
COc1cc2ccccc2cc1C(=O)Nc1ccc(N2CCN(C)CC2)cc1	6%	-2	1	6	20µM*	16
O=c1c(S(=O)(=O)c2ccccc2)cn(Cc2ccccc2)c2cc(N3CCCC3)c(F)cc12	-5%	/	/	/	/	/
Cc1ccc(S(=O)(=O)N2[C@H](CC(=O)c3cccc4ccccc34)OC[C@@H]2C(C)C)cc1	-2%	/	/	/	/	/
O=C(CN1CCC(Cc2ccccc2)CC1)N1CCc2ccccc2C1	/	4	-4	-35	-1%	-90*
CN(C)c1ccc(/C=C/c2ccnc3ccccc23)c(N)c1	2%	/	/	/	/	/
